Results taken from PubChem BioAssay AID1159580 (chemical genetic matrix, 2015).
In all, about 5,500 compounds went through this assay and about 2,000 (36%) were called active. Inconclusive results (about 18%) are left out. No stated cut-off is given here; in the data, active means normalized growth mostly below about 0.91 (no sharp cut-off); inconclusive means no clear call, values can overlap the other calls; inactive means mostly above about 0.92. The list shows a part of the results.

Experiment: chemical genetic growth profiling, strain panel (AID 1159580);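 further: tested at 20 µM; growth read once vehicle control cultures reached saturation at 30 °C; 1 = growth at the plate median or of vehicle wells; lower values mean less growth of the strain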
Settings: growth OD

Measured: normalized growth

Cn1cnc([N+](=O)[O-])c1Sc1ncnc2nc[nH]c12
inactive: S. cerevisiae deletion strains, locus YKL009W, strain mrt4, active compounds read low 0.983 | S. cerevisiae deletion strains, locus YKL068W, active compounds read low 0.997 | S. cerevisiae deletion strains, locus YKL085W, strain MDH1 (second series), active compounds read low 1 | S. cerevisiae deletion strains, locus YKL085W, strain MDH1, active compounds read low 1 | S. cerevisiae deletion strains, locus YKL160W, strain elf1, active compounds read low 1.04 | S. cerevisiae deletion strains, locus YKL190W, strain CNB1, active compounds read low 1.01 | S. cerevisiae deletion strains, locus YKR001C, strain vps1, active compounds read low 0.988 | S. cerevisiae deletion strains, locus YKR026C, strain gcn3, active compounds read low 1.01 | S. cerevisiae deletion strains, locus YKR091W, strain srl3, active compounds read low 1.01 | S. cerevisiae deletion strains, locus YLL001W, strain dnm1, active compounds read low 1.02 | S. cerevisiae deletion strains, locus YLL026W, active compounds read low 1.03 | S. cerevisiae deletion strains, locus YLL041C, strain sdh2, active compounds read low 1.02 | S. cerevisiae deletion strains, locus YLR027C, strain aat2, active compounds read low 1.02 | S. cerevisiae deletion strains, locus YLR039C, strain RIC1, active compounds read low 1.09 | S. cerevisiae deletion strains, locus YLR058C, strain SHM2, active compounds read low 1.01 | S. cerevisiae deletion strains, locus YLR102C, strain apc9, active compounds read low 0.993 | S. cerevisiae deletion strains, locus YLR113W, strain HOG1, active compounds read low 1.03 | S. cerevisiae deletion strains, locus YLR221C, strain rsa3, active compounds read low 1.01 | S. cerevisiae deletion strains, locus YLR258W, strain gsy2, active compounds read low 1.02 | S. cerevisiae deletion strains, locus YLR262C, strain YPT6 (second series), active compounds read low 0.996 | S. cerevisiae deletion strains, locus YLR262C, strain YPT6, active compounds read low 1.1 | S. cerevisiae deletion strains, locus YLR268W, strain sec22, active compounds read low 0.981 | S. cerevisiae deletion strains, locus YLR320W, strain mms22, active compounds read low 1.01 | S. cerevisiae deletion strains, locus YLR330W, strain CHS5, active compounds read low 1.01 | S. cerevisiae deletion strains, locus YLR342W, strain FKS1 (second series), active compounds read low 1.01 | S. cerevisiae deletion strains, locus YLR342W, strain FKS1, active compounds read low 1.02 | S. cerevisiae deletion strains, locus YLR357W, strain rsc2, active compounds read low 1 | S. cerevisiae deletion strains, locus YLR370C, strain arc18, active compounds read low 1.03 | S. cerevisiae deletion strains, locus YLR371W, strain rom2, active compounds read low 0.984 | S. cerevisiae deletion strains, locus YLR384C, strain iki3, active compounds read low 1.03 | S. cerevisiae deletion strains, locus YLR418C, strain cdc73, active compounds read low 1 | S. cerevisiae deletion strains, locus YML016C, strain PPZ1, active compounds read low 1.02 | S. cerevisiae deletion strains, locus YML032C, strain rad52, active compounds read low 0.989 | S. cerevisiae deletion strains, locus YML120C, strain ndi1, active compounds read low 0.999 | S. cerevisiae deletion strains, locus YML124C, strain tub3, active compounds read low 0.994 | S. cerevisiae deletion strains, locus YMR058W, strain fet3, active compounds read low 1.01 | S. cerevisiae deletion strains, locus YMR078C, strain ctf18, active compounds read low 0.985 | S. cerevisiae deletion strains, locus YMR125W, strain sto1, active compounds read low 1.01 | S. cerevisiae deletion strains, locus YMR129W, active compounds read low 1.01 | S. cerevisiae deletion strains, locus YMR205C, strain PFK2, active compounds read low 1.02 | S. cerevisiae deletion strains, locus YMR223W, strain ubp8, active compounds read low 0.994 | S. cerevisiae deletion strains, locus YMR231W, strain pep5, active compounds read low 1.02 | S. cerevisiae deletion strains, locus YMR263W, strain SAP30, active compounds read low 0.999 | S. cerevisiae deletion strains, locus YMR307W, strain GAS1, active compounds read low 1.11 | S. cerevisiae deletion strains, locus YNL067W, strain RPL9B, active compounds read low 0.99 | S. cerevisiae deletion strains, locus YNL071W, strain lat1, active compounds read low 1.03 | S. cerevisiae deletion strains, locus YNL153C, strain GIM3, active compounds read low 0.995 | S. cerevisiae deletion strains, locus YNL175C, strain NOP13, active compounds read low 1.01 | S. cerevisiae deletion strains, locus YNL183C, strain NPR1, active compounds read low 1 | S. cerevisiae deletion strains, locus YNL197C, strain WHI3, active compounds read low 1 | S. cerevisiae deletion strains, locus YNL209W, strain ssb2, active compounds read low 1.04 | S. cerevisiae deletion strains, locus YNL224C, strain SQS1, active compounds read low 0.966 | S. cerevisiae deletion strains, locus YNL233W, strain BNI4, active compounds read low 1 | S. cerevisiae deletion strains, locus YNL248C, strain rpa49, active compounds read low 1.06 | S. cerevisiae deletion strains, locus YNL250W, strain rad50, active compounds read low 0.99 | S. cerevisiae deletion strains, locus YNL271C, strain bni1, active compounds read low 0.993 | S. cerevisiae deletion strains, locus YNL298W, strain CLA4, active compounds read low 0.995 | S. cerevisiae deletion strains, locus YNL307C, strain MCK1, active compounds read low 0.981 | S. cerevisiae deletion strains, locus YNL322C, strain KRE1 (second series), active compounds read low 1.02 | S. cerevisiae deletion strains, locus YNL322C, strain KRE1, active compounds read low 1.01 | S. cerevisiae deletion strains, locus YNR049C, strain mso1, active compounds read low 1.01 | S. cerevisiae deletion strains, locus YNR052C, strain pop2, active compounds read low 0.99 | S. cerevisiae deletion strains, locus YOL006C, strain TOP1, active compounds read low 1 | S. cerevisiae deletion strains, locus YOL012C, strain htz1 1.34 | S. cerevisiae deletion strains, locus YOL147C, strain pex11, active compounds read low 0.988 | S. cerevisiae deletion strains, locus YOR001W, strain rrp6, active compounds read low 1.01 | S. cerevisiae deletion strains, locus YOR061W, strain CKA2, active compounds read low 1.02 | S. cerevisiae deletion strains, locus YOR069W, strain VPS5, active compounds read low 1.01 | S. cerevisiae deletion strains, locus YOR070C, strain gyp1, active compounds read low 1.03 | S. cerevisiae deletion strains, locus YOR080W, strain dia2, active compounds read low 1.02 | S. cerevisiae deletion strains, locus YOR083W, strain WHI5 (second series), active compounds read low 1.02 | S. cerevisiae deletion strains, locus YOR083W, strain WHI5, active compounds read low 0.98 | S. cerevisiae deletion strains, locus YOR106W, strain vam3, active compounds read low 1.04 | S. cerevisiae deletion strains, locus YOR136W, strain idh2, active compounds read low 0.979 | S. cerevisiae deletion strains, locus YOR144C, strain elg1, active compounds read low 0.987 | S. cerevisiae deletion strains, locus YOR184W, strain ser1, active compounds read low 0.981 | S. cerevisiae deletion strains, locus YOR231W, strain MKK1, active compounds read low 1.06 | S. cerevisiae deletion strains, locus YOR265W, strain rbl2, active compounds read low 1.02 | S. cerevisiae deletion strains, locus YOR270C, strain vph1, active compounds read low 1.05 | S. cerevisiae deletion strains, locus YOR290C, strain snf2, active compounds read low 1.04 | S. cerevisiae deletion strains, locus YOR316C, strain cot1, active compounds read low 0.996 | S. cerevisiae deletion strains, locus YPL051W, strain arl3, active compounds read low 1.04 | S. cerevisiae deletion strains, locus YPL078C, strain atp4, active compounds read low 1.03 | S. cerevisiae deletion strains, locus YPL106C, strain sse1, active compounds read low 1.03 | S. cerevisiae deletion strains, locus YPL240C, strain hsp82, active compounds read low 1.05 | S. cerevisiae deletion strains, locus YPL241C, strain CIN2, active compounds read low 1 | S. cerevisiae deletion strains, locus YPL256C, strain CLN2, active compounds read low 1.05 | S. cerevisiae deletion strains, locus YPR119W, strain clb2, active compounds read low 0.991 | S. cerevisiae deletion strains, locus YPR141C, strain kar3, active compounds read low 0.99 | S. cerevisiae deletion strains, locus YPR163C, strain tif3, active compounds read low 0.981 | S. cerevisiae deletion strains, locus YPR167C, strain met16, active compounds read low 0.989 | S. cerevisiae deletion strains, strain wtn01, active compounds read low 0.988 | S. cerevisiae strains, strain wild type, active compounds read low 1.01
